Screens as filed in PubChem.
Rows were chosen to be rich in hits. Some 6.1% of all compounds tested hit in one or more screens of this group.
DRD3 agonist – D3 dopamine receptor (human) agonism | D3R DiscoveRx beta-arrestin cells, luminescence, 90 min | max activation, % | hit rate 0.58% among 410,000 | P35462; in the data active means max activation above about 30%; further: 0% is about no effect
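Agonist-mode cell screen: cells plated at 1500/well and incubated overnight at 37 °C, then exposed to library compounds for 90 min at 37 °C. Detection reagent was added for 30–60 min at room temperature, and luminescence was read.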
D1 potentiator – human D1 dopamine receptor positive modulation | HEK293 TREx D1 cells, calcium flux, dopamine EC20 potentiation | potentiation, % at 10 µM | hit rate 0.036% among 360,000; in the data active means potentiation above about 30%; further: 0% is about no effect
D1 antag – blocks dopamine activation of the human D1 receptor | P21728 | hit rate 3.2% among 360,000 | HEK293 TREx D1 cells, calcium flux, dopamine EC80; hits give low values | activity change, negative = inhibition, % at 10 µM; in the data active means activity change below about -30%; further: on the % scale 0 is the no-effect control and ±100 the full control effect
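Tetracycline-induced HEK293 T-REx cells with force-coupled D1 receptor were loaded with a no-wash calcium dye. Compound was added after a 10 s baseline and read kinetically for 180 s; EC80 dopamine was then added and calcium flux followed another 180 s.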
ERG Ets-DNA blk – blocks human ERG Ets domain binding to DNA | P11308 | fluorescence polarization, His-ERG Ets domain / labelled DNA | Potency, µM (doses to about 76.9 µM), inactives show top-dose FP activity, negative = inhibition, most hits filed as inhibitors | hit rate 0.028% among 370,000 | AID 624246; active means well fitted inhibition curve with a large enough effect in the polarisation, with a control signal flat; inconclusive means small, poorly fitted or top-dose-only effect, or effect the other way, or a change in a side signal; inactive means no such curve, though single readings can be large or run the other way; the % refers to the polarisation;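 further: polarization taken with two DNA probes labelled with fluorescein and Texas red; potency means the concentration at half of the fitted maximal effect; % of control where 0% means no effect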
Target sequence (P11308 whole entry, looked up, the tested form may be a part): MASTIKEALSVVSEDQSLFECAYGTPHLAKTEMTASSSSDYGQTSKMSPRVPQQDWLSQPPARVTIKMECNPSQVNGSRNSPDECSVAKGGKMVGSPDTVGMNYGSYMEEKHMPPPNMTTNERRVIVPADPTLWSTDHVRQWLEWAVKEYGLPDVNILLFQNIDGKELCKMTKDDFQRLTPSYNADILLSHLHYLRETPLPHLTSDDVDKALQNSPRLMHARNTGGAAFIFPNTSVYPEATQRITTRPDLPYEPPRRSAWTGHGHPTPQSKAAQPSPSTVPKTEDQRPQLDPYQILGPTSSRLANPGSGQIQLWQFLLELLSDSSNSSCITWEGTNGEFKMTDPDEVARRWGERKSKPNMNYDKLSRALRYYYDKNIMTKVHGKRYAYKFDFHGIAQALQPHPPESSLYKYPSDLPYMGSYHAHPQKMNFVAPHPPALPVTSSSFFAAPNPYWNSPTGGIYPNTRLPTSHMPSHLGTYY
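His-tagged ERG Ets domain (1 uM in the protein solution; 300mM KCl, 50mM Tris-HCl, 1mM EDTA, 1mM DTT, pH 7.5) received compound, then a probe mix of 5 nM fluorescein-DNA and 100nM Texas-615-DNA. Fluorescence polarization was read for both dyes.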
D1 ag – activates the human D1 dopamine receptor | HEK293 T-REx D1 cells, calcium flux, agonist mode | activation, % at 2 µM | AID 504660 | hit rate 1% among 360,000; in the data active means activation above about 30%; further: 0% is about no effect
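Agonism was scored from calcium flux recorded over 180 s (1 read/s) after pintool compound addition, following a 10-cycle baseline. Cells were inducible force-coupled HEK293 TREx D1, plated overnight at 30 C and loaded with no-wash calcium dye.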
D3 antag – D3 dopamine receptor (human) antagonism | D3R cells, DiscoveRx beta-arrestin luminescence, antagonist mode; hits give low values | max response, negative = inhibition, % | P35462 | hit rate 2.5% among 360,000; in the data active means max response below about -50%; inconclusive means no clear call, values can overlap the other calls; further: on the % scale 0 is the no-effect control and ±100 the full control effect
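Cells expressing the human receptor were seeded at 1500 cells/well, incubated overnight at 37 degrees C in 5% CO2, then exposed to library compounds with dopamine controls for 90 minutes at 37 degrees C before luminescent detection.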
Active calls of the source: *; ? = inconclusive; . = no result given.

SMILES	DRD3 agonist	D1 potentiator	D1 antag	ERG Ets-DNA blk	D1 ag	D3 antag
CC(CC(=O)O)CC(=O)Nc1ccccc1C(=O)O (stereo unspecified)	2.7	-4.2	-30.1*	-3.8%	3.7	29.3
CCC(=O)N(Cc1ccco1)c1nc(-c2ccc(OC)cc2)cs1	1.4	-26.1	-24.5	2.3%	5.6	1.3
O=C(Nc1ccc(N=Nc2ccccc2)cc1)c1ccc(Cl)cc1Cl	9.8	-0.4	-38.0*	.	-0.6	5.2
CC(C)N1C(=O)c2ccccc2N(Cc2ccccc2)S1(=O)=O	-1.5	-1.8	10.8	-0.8%	8.6	16.7
Cc1ccc(/C=N/NC(=O)Cn2nnc(N)n2)cc1	-3.7	-8.0	-74.1*	1.6%	1.5	-9.8
O=C(c1cccs1)N1CCc2ccccc21	-16.5	-0.1	-6.1	-10.2%	5.1	?
CCCCNC(=O)C1(C)CCCCN1C(=O)c1sccc1C (stereo unspecified)	-8.8	.	.	.	.	0.0
CC(=O)COC(=O)c1cc(-c2ccc(C)cc2)nc2ccccc12	0.3	-5.5	-12.3	-6.8%	4.3	15.2
COc1cccc(C2NC(CCSC)(C(=O)O)C3C(=O)N(C(C)C)C(=O)C23)c1O (stereo unspecified)	5.2	.	20.4	18.9%	6.4	?
CCC(=O)N1CCc2cc(S(=O)(=O)NC(C(=O)NCc3ccccc3Cl)C(C)C)ccc21 (stereo unspecified)	-7.3	3.2	-7.0	-4.1%	-2.2	.
CCOc1ccc(CN2CCc3nc(N4CCN(c5ccccc5OC)CC4)ncc3C2)cc1OC	-1.7	0.4	-12.8	-1.1%	0.6	.
Cc1c(C)c2ccc(O)c(CN3CCN(C)CC3)c2oc1=O	1.9	-4.3	3.0	-13.1%	2.9	3.8
Cc1c(C(=O)c2ccc3c(c2)OCO3)ccc2c1OCO2	1.9	.	.	0.2%	.	5.8
CC1C(=O)N2CCCc3cc(S(=O)(=O)Nc4ccc(Br)cc4F)cc1c32 (stereo unspecified)	15.5	-1.6	-30.2*	-11.7%	-0.5	.
Cc1nc2ccccn2c(=O)c1NC(=O)COc1ccccc1	-9.6	.	.	.	.	-24.5
O=C(COc1ccc(C(=O)NCc2cccnc2)cc1)Nc1cccc(C(F)(F)F)c1	-0.9	-2.2	-24.3	1.1%	11.6	21.8
CCOC(=O)N1CCN(c2ccc(C(=O)c3ccccc3)cc2F)CC1	1.0	-11.4	-41.7*	-10.7%	10.6	18.8
CC1CCN(Cc2cc(=O)oc3cc4c(cc23)CCCC4)CC1	-17.7	-0.5	-20.1	10.1%	0.6	-98.4*
COc1cccc(NC(=O)Cn2nc(-c3ccncc3)ccc2=O)c1	0.8	-4.5	-43.8*	-0.6%	0.2	.
Cn1c(=O)oc2cc(S(=O)(=O)N3CCCC(C(=O)N4CCN(c5ccccc5F)CC4)C3)ccc21 (stereo unspecified)	0.3	-3.5	-24.2	-4.4%	6.9	.
O=C(Cc1ccc(Br)cc1)Nc1cccc(-c2cn3c(n2)SCC3)c1	2.1	-12.7	-40.6*	17.9%	10.0	16.5
N=c1c2c(-c3ccccc3)c(-c3ccccc3)n(Cc3ccco3)c2ncn1CCCn1ccnc1	-7.3	-1.6	16.2	1.1%	13.7	-29.7
CCCNC(=O)CSc1ccc(S(=O)(=O)N2CCCC2)cn1	-4.4	1.8	-34.2*	-5.7%	-0.3	8.6
CC(=O)/C(N=Nc1ccc(SC(F)F)cc1)=C(\C)O	0.5	-2.4	15.1	-3.4%	2.1	-58.7*
COc1ccccc1NC(=O)c1ccc2oc(=O)c(S(=O)(=O)c3ccccc3)cc2c1	-8.6	-2.2	-55.7*	-3.2%	-0.6	.
CCN(CC)c1ccc(NC(=O)C2CC3CCC2C3)cc1 (stereo unspecified)	-13.0	-5.9	0.8	3.3%	4.4	?
Cc1cc2ccccc2n1CCNC(=O)c1ccccc1	-2.6	-11.9	-2.0	?	43.1*	0.0
Cc1cccc(-c2nnc(SCC(=O)NC3CCCC3)o2)c1	-5.2	2.8	4.9	6.4%	-0.2	5.1
